Assay outcomes: PubChem, several laboratories
A selection: hits, their analogues and other compounds. The true share with any hit is near 2.9%.
CRFBP-R2 block = CRF-BP/CRF-R2 complex antagonism; hit rate 0.59% among 350,000; inhibition, % at 11.8 µM; HEK293 CRF-R2/CRF-BP, CRF-induced calcium fluorescence;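 active = inhibition of the ligand-induced calcium signal above about 50% at the single tested concentration, limit read from the data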
ABCB6 inh 2 = human ABCB6 transporter inhibition; Q9NP58; K562-ABCB6 porphyrin accumulation, flow cytometry, 1 h; active compounds read low; AID 602162; hit rate 0.19% among 360,000; fluorescence ratio to DMSO, % at 10 µM;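 active = fluorescence ratio to DMSO below 75%, the collection mean minus 3 SD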;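 note: signal is porphyrin accumulated inside mitochondria; 100% equals median channel fluorescence of DMSO control wells; lower ratio means ABCB6 inhibition with less porphyrin fluorescence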
Target sequence (Q9NP58 whole entry, looked up): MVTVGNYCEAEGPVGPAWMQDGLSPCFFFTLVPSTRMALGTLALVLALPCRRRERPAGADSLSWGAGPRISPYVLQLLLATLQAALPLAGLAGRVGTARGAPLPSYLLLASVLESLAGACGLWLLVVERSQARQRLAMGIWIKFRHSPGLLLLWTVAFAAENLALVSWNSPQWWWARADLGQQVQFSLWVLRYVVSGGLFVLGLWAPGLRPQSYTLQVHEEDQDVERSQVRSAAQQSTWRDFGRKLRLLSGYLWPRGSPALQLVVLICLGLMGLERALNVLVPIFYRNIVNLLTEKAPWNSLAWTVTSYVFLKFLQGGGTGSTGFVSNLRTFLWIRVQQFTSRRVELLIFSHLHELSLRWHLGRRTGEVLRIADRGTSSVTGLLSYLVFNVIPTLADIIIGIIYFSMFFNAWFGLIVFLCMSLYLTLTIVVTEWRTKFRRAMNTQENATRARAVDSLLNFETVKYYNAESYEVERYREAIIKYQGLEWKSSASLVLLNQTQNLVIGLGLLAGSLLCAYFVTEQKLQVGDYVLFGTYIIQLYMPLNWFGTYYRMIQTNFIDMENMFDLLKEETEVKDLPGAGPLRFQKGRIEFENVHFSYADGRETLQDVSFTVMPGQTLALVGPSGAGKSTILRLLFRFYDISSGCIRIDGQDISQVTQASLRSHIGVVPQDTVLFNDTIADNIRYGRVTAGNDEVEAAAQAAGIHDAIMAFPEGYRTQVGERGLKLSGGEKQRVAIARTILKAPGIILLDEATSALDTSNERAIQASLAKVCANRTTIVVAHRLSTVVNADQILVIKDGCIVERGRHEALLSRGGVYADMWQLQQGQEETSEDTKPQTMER
MEKK2 mut-MEK5 = signal of MEK5 binding to mutant human MEKK2 PB1 domain. AID 1530. bead flow cytometry, Alexa488-MEK5 binding to MEKK2 mutant. hit rate 0.35% among 290,000. percent response, % at 10 µM; in the data active = percent response above about 24%, passing the limit was not always enough
MEKK2 WT-MEK5 = raises or lowers MEK5 binding to wildtype human MEKK2 PB1 domain; hit rate 1.1% among 290,000; AID 1531; binding response (% of control), % at 10 µM; bead flow cytometry, Alexa488-MEK5 binding to MEKK2 WT; actives lie on both sides; Q9Y2U5; in the data active = binding response below about 67% or above about 130%
CRFBP-R2 agonist = agonists of human CRF-binding protein/CRF-R2 receptor complex; HEK293 CRF-R2/CRF-BP, calcium dye fluorescence (FLIPR); percent of saturating CRF peptide response; activation, % at 13.2 µM; hit rate 0.46% among 350,000; AID 588473;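 active = activation of at least 50%, plus an integration ratio under a set limit after plate pattern correction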;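 note: plate controls were neutral control wells without compound for no effect and CRF at EC100 for full effect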
MEKK3 PB1 HTS = raises or lowers MEK5 binding to the human MEKK3 PB1 domain; Q99759; bead-based flow cytometry, Alexa488-MEK5 binding to MEKK3; actives lie on both sides; 0 = blocked by unlabeled MEK5, 100 = vehicle; binding response (% of control), % at 10 µM; hit rate 1.4% among 290,000;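 active = binding response more than 3 SD above or below the average of its plate-row segment, actives on both sides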;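 note: Alexa488 bead fluorescence after subtracting the streptavidin-only scavenger bead signal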
ABCB6 inh CP1 = human ABCB6 transporter inhibition. shares compounds with ABCB6 inh 2. K562-ABCB6 porphyrin accumulation, flow cytometry, 1 h; active compounds read low. ratio response (% of DMSO), % at 10 µM. 700 tested, under 10 active;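 active = repeat-averaged ratio response below 75% of DMSO, the collection mean minus 3 SD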;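 note: median porphyrin fluorescence at 575 nm with 488 nm excitation from mitochondria; lower ratio means less porphyrin signal so ABCB6 inhibition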
Numbers without * were called inactive; / = not tested or not shown.

SMILES	CRFBP-R2 block	ABCB6 inh 2	MEKK2 mut-MEK5	MEKK2 WT-MEK5	CRFBP-R2 agonist	MEKK3 PB1 HTS	ABCB6 inh CP1
O=C(Nc1ccc(Cn2cccn2)cc1)c1ccc(COc2ccc(Br)cc2)cc1	9	72*	4	102	2	99	102
Cc1cc(C(=O)NCCN2CCOCC2)c2ccccc2n1	6	74*	/	/	-2	/	103
COc1cccc(S(=O)(=O)N(C)C[C@@H]2OCc3cn(nn3)CCCC(=O)N([C@H](C)CO)C[C@H]2C)c1	-16	101	/	/	2	/	/
C[n+]1ccc2[nH]c3ccccc3c2c1	/	96	/	/	/	/	/
Clc1cc(Sc2ccc(Br)cc2)nnc1-c1ccccc1	-4	74*	11	102	1	109	101
COC(=O)c1ccc(CNC(=O)CCNC(=O)c2ccco2)cc1	-7	98	/	/	-1	/	/
O=C(Oc1ccc2c(=O)c(Oc3ccc4ccccc4c3)coc2c1)c1cncc(Br)c1	-7	73*	4	108	0	104	102
COc1ccc(C2/C=C\CN(S(=O)(=O)c3ccc(C)cc3)CC(=O)N2Cc2cccc(F)c2)cc1 (stereo not given)	-4	91	/	/	-1	/	/
C[C@@H]1O[C@H](C2CC2)Cc2[nH]c(=S)[nH]c(=O)c21	/	94	/	/	/	/	/
CCOC(=O)Cc1csc(NC(=O)Cc2ccccc2[N+](=O)[O-])n1	-12	99	-3	95	0	101	/
O=Cc1c(-c2ccccc2)cc2oc3ccccc3cc1-2	5	99	5	107	-1	105	/
COCCNC(=O)Cc1cn(C)c2ccccc12	-1	104	19	112	1	110	/
CCOC(=O)Cc1nnc(NC(=O)C(CC)Sc2nnc3c4ccccc4n(C)c3n2)s1 (stereo not given)	-7	74*	-3	95	1	99	100
O=C(CCCC(=O)NN=Cc1ccccc1Cl)NN=Cc1ccccc1Cl	-22	99	/	/	-6	/	/
COCCn1cnc2c1c(=O)n(CC(=O)NCC(F)(F)F)c(=O)n2Cc1ccccc1	1	97	8	110	1	107	/
C=CCNc1nc(N)c([N+](=O)[O-])c(Nc2ccccc2OC)n1	-40	96	5	102	-4	104	/
CCOC(=O)CNC(=O)c1sc(NC(=O)/C=C/c2ccccc2)nc1C	-3	100	0	105	5	102	/
Cc1ccc(NC(=O)CSc2nnc(CNC(=O)c3ccco3)o2)cc1	4	97	-17	84	3	77	/
O=C(NCc1ccc(Cl)s1)C1CCC(=O)N(CCc2cccc(F)c2)C1 (stereo not given)	4	98	6	102	-1	104	/
CCOC(=O)c1sc2nc(C)cc(-c3ccccc3)c2c1N	-32	71*	6	90	-3	97	100
CCC(C(=O)NC1CCCCCC1)n1nc(C)c2c(C)n(-c3ccccc3)nc2c1=O (stereo not given)	11	95	0	98	-1	96	/
CCNCc1cc(Cl)c(OCc2ccccc2)c(OCC)c1	-22	96	1	112	0	111	/
COc1ccc(Cl)cc1S(=O)(=O)N1CCN(C(=O)c2n[nH]c(=O)c3ccccc23)CC1	0	100	/	/	-3	/	/
Cc1nc2ccccc2c2oc(C(=O)N3CCN(C4CCCCC4)CC3)cc12	18	100	-2	99	0	93	/
CCN(CC)CCNC(=O)CCc1nnc2ccc(N3CCC(C)CC3)nn12	6	99	7	109	0	104	103
